Test [1] is described as follows: NCI Yeast Anticancer Drug Screen. Data for the rad50 strain (AID 155).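 Further: 0% = growth of vehicle-only cultures of the same strain.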 Particulars: S. cerevisiae rad50 strain growth inhibition; at 50.0 µM; stronger effect = higher value. The procedure, abridged:
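Yeast carrying a defined DNA repair defect were exposed to test compounds, and growth was compared with vehicle-treated controls to give percent inhibition.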

A short description of test [2]: NCI Yeast Anticancer Drug Screen. Data for the mec2-1 strain (AID 157). Particulars: S. cerevisiae mec2-1 strain, at 50.0 µM, stronger effect = higher value. The procedure, abridged: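 Using mec2-1 yeast: add compound, measure growth, express inhibition versus vehicle-treated cultures.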
The nature of test [3]: NCI Yeast Anticancer Drug Screen. Data for the sgs1 mgt1 strain (AID 161).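 Further: 0% = growth of cultures given vehicle only.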 Particulars: S. cerevisiae sgs1 mgt1 strain, at 50.0 µM, stronger effect = higher value. The method in brief:
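Growth of a repair-deficient yeast mutant was monitored after compound treatment and expressed as inhibition relative to vehicle-treated cultures.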

Test [4] can be described thus: NCI Yeast Anticancer Drug Screen. Data for the cln2 rad14 strain (AID 165).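 Further: 0% = growth equal to vehicle treated cultures.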 Particulars: S. cerevisiae cln2 rad14 strain, at 50.0 µM, stronger effect = higher value. The method in brief: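 Yeast strain cln2 rad14, bearing defects in cell cycle control and DNA repair, serves as the test system; values reflect growth inhibition compared with vehicle.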
The nature of test [5]: NCI Yeast Anticancer Drug Screen. Data for the bub3 strain (AID 167). Particulars: S. cerevisiae bub3 mutant strain, at 50.0 µM, stronger effect = higher value. The procedure, abridged: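 Compounds were applied to a genetically altered yeast strain carrying a cell-cycle control defect. Growth inhibition was scored against vehicle-treated controls.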
Test [6] in a line: NCI Yeast Anticancer Drug Screen. Data for the mlh1 rad18 strain (AID 175). Particulars: S. cerevisiae mlh1 rad18 strain growth inhibition; at 50.0 µM; stronger effect = higher value. The procedure, abridged: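 Steps: expose repair-defective yeast to compound; measure growth; express inhibition against vehicle-treated controls.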

This is part of a sample that, as a whole, favours compounds with a hit. Of some 79,000 tested, about 15% had one in any assay. Values without a mark were called inactive. Active and inactive are the calls of the source. No stated cut-off is given here; in the data, active means growth inhibition above about 70%; inactive means the rest.

The values below come from PubChem BioAssay (NCI).

For `O=C(Nc1ccc2ccccc2c1)c1ccc(Cl)cc1Cl`, the growth inhibition in test [1] was -12.1%; in test [2], 14.2%; in test [3], -0.7%; in test [4], -2.85%; in test [5] it was 2.45%; in test [6] it was -14.8%.
With `CC(CNC(N)=O)NC(N)=O` (stereo unspecified), the growth inhibition in test [1] is -23.8%; in test [2] it was -15.8%; in test [3] it was -32.4%; in test [4], 11.4%; in test [5], -19.6%; in test [6] it was -24.4%.
With `O=c1oc2ccc(Br)cc2cc1-n1nnc2ccccc21`, the growth inhibition is -0.45% in test [1]; -6.55% in test [2]; 2.45% in test [3]; 0.6% in test [4]; 15.9% in test [5]; 5.55% in test [6].
With `Cn1cnc2ncnc(Oc3ccc(Cl)cc3)c21`, the growth inhibition in test [1] is -13.5%; in test [2], -10.3%; in test [3], -2.95%; in test [4], 4.45%; in test [5], -27.1%; in test [6], -14.1%.
Turning to `CCC(C)N=Cc1ccccc1O.CCC(C)N=Cc1ccccc1O.[Cu]` (stereo unspecified), the growth inhibition was 33.7% in test [1]; -10.3% in test [2]; 28.4% in test [3]; -44.7% in test [4]; 2.1% in test [5]; 11.2% in test [6].
Consider `Nc1cccc2c(=O)[nH][nH]c(=O)c12`, for which the growth inhibition in test [1] was 16.6%; in test [2], -3.1%; in test [3] it was 23.9%; in test [4], 9.95%; in test [5], 14.8%; in test [6], 22.1%.
For the compound `CCCCNC(=S)/N=C/c1c(O)cc(C)oc1=O`, the growth inhibition in test [1] was -16.6%; in test [2], -25.9%; in test [3], -24.1%; in test [4], 2.25%; in test [5], -14.6%; in test [6], 2.75%.
Consider `CCN(CC)c1ccc(/C=N\NC(=S)N/N=C/c2ccc(N(CC)CC)cc2)cc1`, for which the growth inhibition in test [1] is -2.3%; in test [2] it was 0.85%; in test [3] it was 7.9%; in test [4], 33%; in test [5], -0.95%; in test [6], -1.1%.
On to `O=C1OCCc2c1[nH]c1ccccc21`, for which the growth inhibition in test [1] was 12.9%; in test [2] it was 10.7%; in test [3], 5.65%; in test [4] it was 22.9%; in test [5], 13.5%; in test [6], 17.6%.
For the compound `NNc1nc(N2CCOCC2)c2[nH]cnc2n1`, the growth inhibition in test [1] was -1.3%; in test [2], -5.45%; in test [3], 14.2%; in test [4], 4.5%; in test [5] it was -9.9%; in test [6], 4.75%.
As to `O=[N+]([O-])c1ccc(NN=C2CN3CCN(C2)c2ccccc23)c([N+](=O)[O-])c1`, the growth inhibition was 35.4% in test [1]; 20.1% in test [2]; 59.8% in test [3]; 40.8% in test [4]; 40.6% in test [5]; 35.1% in test [6].
`COc1ccc(-c2nnc(-c3ccc(OC)cc3)o2)cc1`: the growth inhibition is 20.1% in test [1]; -2.85% in test [2]; 16.5% in test [3]; 0.2% in test [4]; 1.15% in test [5]; -7.95% in test [6].
Turning to `CCC1Cc2ccccc2OC1=O` (stereo unspecified), the growth inhibition is 10.9% in test [1]; -3.6% in test [2]; -1.95% in test [3]; -7.7% in test [4]; 7.9% in test [5]; 1.55% in test [6].
As for `C(=C\C1OCCO1)/c1ccccc1`, the growth inhibition was 14.4% in test [1]; 0.45% in test [2]; 7.25% in test [3]; -2.4% in test [4]; 18.1% in test [5]; -3% in test [6].
On to `CC1=NN(c2ccccc2)C(=O)/C1=C\c1ccccc1`, for which the growth inhibition was 15.6% in test [1]; 16.9% in test [2]; 24.7% in test [3]; 10.1% in test [4]; 33.5% in test [5]; 21.6% in test [6].
Take `CN1CCN(C(=S)N(C(=O)c2ccc(Cl)cc2)c2ccccc2)CC1`: the growth inhibition in test [1] was -49.2%; in test [2], -36.5%; in test [3] it was -20.6%; in test [4], -6.8%; in test [5], 4.65%; in test [6], -7.25%.
Take `CC/C(=C(\CC)c1ccc(OC2C=CCCC2)cc1)c1ccc(OC2C=CCCC2)cc1` (stereo unspecified): the growth inhibition in test [1] is 28.3%; in test [2], -4.7%; in test [3], 7%; in test [4], -2.55%; in test [5] it was -13.8%; in test [6], -0.1%.
On to `O=C(O)/C=C/Sc1ccc(Cl)cc1`, for which the growth inhibition in test [1] is 76% (active); in test [2] it was 32.5%; in test [3] it was 79.3% (active); in test [4] it was 59.9%; in test [5] it was 78% (active); in test [6] it was 78.4% (active).
Turning to `COc1ccc(C(O)c2ncccc2C)cc1OC` (stereo unspecified), the growth inhibition in test [1] is -0.3%; in test [2], 31.3%; in test [3], 20.1%; in test [4] it was -9.35%; in test [5] it was 24.8%; in test [6] it was 22.3%.
For `CCc1cc2c(cc1/C(C)=N/N=C(\C)c1cc3c(cc1CC)C(C)(C)CCC3(C)C)C(C)(C)CCC2(C)C`, the growth inhibition in test [1] was -27.1%; in test [2] it was -1.8%; in test [3], -9.3%; in test [4] it was -30.6%; in test [5], 9.95%; in test [6], -15.5%.
Take `C1CC2CC1C13OC1C1(CC1)C1OC213` (stereo unspecified): the growth inhibition in test [1] was -4.5%; in test [2], 11.6%; in test [3], -40.5%; in test [4] it was -28.4%; in test [5], -20.2%; in test [6] it was -45.5%.
Take `COc1cc2c(cc1OC)C1(CCCl)C3CC4C(=CCOC5CC(=O)N2C1C54)CN3C(=O)Cc1ccccc1` (stereo unspecified): the growth inhibition is 40.2% in test [1]; 4.95% in test [2]; 16.4% in test [3]; 11.2% in test [4]; 5.9% in test [5]; 23.6% in test [6].
`Cc1cc2c(=O)cc(-c3ccccc3)oc2c(C(N)=O)c1C`: the growth inhibition in test [1] is 15.3%; in test [2] it was 19.9%; in test [3] it was 27.5%; in test [4], -2.95%; in test [5] it was 14.8%; in test [6], 1.55%.
Regarding `O=[N+]([O-])c1ccc2[nH]nc(OCc3ccccn3)c2c1`, the growth inhibition in test [1] is 35%; in test [2], 33.4%; in test [3] it was -23.8%; in test [4], 28.1%; in test [5] it was 7.15%; in test [6] it was 20.9%.
In the case of `C=C/C=C1\CCOC1=O`, the growth inhibition in test [1] is 1.15%; in test [2], -5.9%; in test [3] it was 2.85%; in test [4] it was -3.05%; in test [5] it was 3.1%; in test [6], -10.6%.
As to `CC(C)c1nnnn1C12CC3CC(CC(C3)C1)C2`, the growth inhibition in test [1] is 2.75%; in test [2], -13.2%; in test [3], 1%; in test [4] it was -17.4%; in test [5], -3.3%; in test [6] it was 11.5%.
With `O=C1NOCC1NCc1c(O)ccc2ccccc12` (stereo unspecified), the growth inhibition was 19.9% in test [1]; 13.2% in test [2]; 33.7% in test [3]; 26.6% in test [4]; 17.9% in test [5]; 23.2% in test [6].
Consider `COc1ccc2nc3cc([N+](=O)[O-])ccc3c(Nc3ccc(S(=O)(=O)N=C(N)N)cc3)c2c1`, for which the growth inhibition in test [1] was 59.8%; in test [2] it was 21.8%; in test [3] it was 48.5%; in test [4], 12.8%; in test [5], 38.8%; in test [6], 53.9%.
Turning to `CCN(CC)CCN(CC)CCN(CC)CC`, the growth inhibition is 6.7% in test [1]; 5.65% in test [2]; -1.75% in test [3]; 3.85% in test [4]; 4.1% in test [5]; -0.7% in test [6].
For `CN=C(N)SCCSC(N)=NC`, the growth inhibition was -12.3% in test [1]; -18.2% in test [2]; 0.25% in test [3]; -13.5% in test [4]; 11.5% in test [5]; -5.15% in test [6].
As to `O=c1[nH]c(=O)c2c(Cl)cccc2[nH]1`, the growth inhibition in test [1] is 7.2%; in test [2] it was 9.9%; in test [3], 5.35%; in test [4] it was -22%; in test [5] it was -2.7%; in test [6] it was -4.1%.
As for `CCC(Nc1ncnc2nc[nH]c12)C(=O)O` (stereo unspecified), the growth inhibition in test [1] is -7.5%; in test [2], -14.2%; in test [3], -17.4%; in test [4] it was -20.4%; in test [5], -23.6%; in test [6], 14%.
Regarding `O=c1ccsc(=S)[nH]1`, the growth inhibition is -1% in test [1]; -2.1% in test [2]; -8.35% in test [3]; 0.25% in test [4]; 9.05% in test [5]; -3.9% in test [6].
Turning to `Cc1cc(C)cc(N=Nc2c(N)nc(N)[nH]c2=O)c1`, the growth inhibition is 4.85% in test [1]; -10.7% in test [2]; -49.9% in test [3]; -11.2% in test [4]; -3.2% in test [5]; -7.3% in test [6].
Consider `O=C(NCc1ccccc1)NCN1CCOCC1`, for which the growth inhibition was 20.7% in test [1]; -0.85% in test [2]; 5.15% in test [3]; 0.45% in test [4]; 5.65% in test [5]; -11.3% in test [6].
On to `NC(=O)/C=C1\NC(=O)CS1`, for which the growth inhibition is 0.05% in test [1]; 7.7% in test [2]; 1% in test [3]; -31.1% in test [4]; -4.55% in test [5]; 4.2% in test [6].
In the case of `N=C1N=Nc2nc(CC(=O)c3ccc(Cl)cc3Cl)c(O)n21`, the growth inhibition in test [1] is -9.8%; in test [2], -8.35%; in test [3] it was 1.05%; in test [4], -31.5%; in test [5], -11.8%; in test [6], -37.6%.
With `N=C(N)SCCCN`, the growth inhibition in test [1] was -1.7%; in test [2], -14.7%; in test [3] it was -3.6%; in test [4] it was 2.95%; in test [5], -36%; in test [6], 29.1%.
As to `N#Cc1nc(C2=C(Cl)c3ccccc3OC2)[nH]c1C#N`, the growth inhibition is 40% in test [1]; 42.9% in test [2]; 46.5% in test [3]; 56.5% in test [4]; 50.6% in test [5]; 31.8% in test [6].
For the compound `Cc1cc2nnc(-c3cccc([N+](=O)[O-])c3)n2c2nnnn12`, the growth inhibition in test [1] was 25%; in test [2], 31.1%; in test [3] it was 21.6%; in test [4] it was 66.7%; in test [5], 37.8%; in test [6], 36.7%.
Regarding `CCC(C1=CCCCC1)c1nc2c([nH]1)c(=O)n(C)c(=O)n2C` (stereo unspecified), the growth inhibition was 7.95% in test [1]; 8.5% in test [2]; 23.6% in test [3]; 8.65% in test [4]; 17.6% in test [5]; 45.5% in test [6].
